According to the supplement of paper PMC6555819:

What was measured:
Assay in all cases: PBM binding z-score (relative to random genomic background probes); higher = stronger binding; sequences stand for … in GC…GCGATTGACAGCGTAGAATGAAGG
[1] = tested on: RARb homodimer (NR concentration 270 nM)
How it was run: (§1)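 Probes were double-stranded and carried 34-nt variable regions with direct-repeat seeds, single-nucleotide variants, half-site ablations and random human genomic background sequences, printed on custom Agilent 4×180K protein-binding microarrays. Arrays were incubated 1 h with ligand-free nuclear receptor dimers in PBS pH 7.4, 2% milk, 0.02% Triton X-100, 1 mM DTT, 0.2 mg/mL BSA and 0.4 mg/ml salmon testes DNA. Antibodies against each partner (one per run) detected binding, and scanned fluorescence was regression-normalized. Binding z-scores use the random background probes as reference.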

[2] = tested on: RARg:RXRa (NR concentration 270 nM, RXRa partner concentration 90 nM)
How it was run: as §1

[3] = tested on: RARg homodimer (NR concentration 270 nM)
How it was run: as §1

[4] = tested on: RXRa DBDmut IVT, anti-RXR (DBD mutation: RXRa K156A/R161A, NR concentration 90 nM)
How it was run: as §1

[5] = tested on: RXRa homodimer (NR concentration 180 nM)
How it was run: as §1

[6] = tested on: THRa:RXRa (NR concentration 90 nM, RXRa partner concentration 90 nM)
How it was run: as §1

[7] = tested on: THRa homodimer (NR concentration 90 nM)
How it was run: as §1

[8] = tested on: VDR:RXRa (NR concentration 270 nM, RXRa partner concentration 90 nM)
How it was run: as §1

[9] = tested on: VDR homodimer (NR concentration 270 nM)
How it was run: as §1

Sequence | PBM binding z-score [1] | PBM binding z-score [2] | PBM binding z-score [3] | PBM binding z-score [4] | PBM binding z-score [5] | PBM binding z-score [6] | PBM binding z-score [7] | PBM binding z-score [8] | PBM binding z-score [9]
ATCGAAAGGTCGTCGAGGTGAGTATACACCGTTT | 3.07 | 4.59 | 4.35 | 1.72 | 5.2 | 3.83 | 0.955 | 5.7 | 2.41
CGAACTAGGTCACCATGACAGTGAAGAGGTTGGA | 3.31 | 4.27 | 5.26 | 1.18 | 3.17 | 2.99 | 1.41 | 1.78 | 0.264
TGGAGTAGGTTACGGGGGCATTCAGGGATGAAGA | 2.94 | 3.75 | 3.39 | 2.16 | 2.83 | 4.11 | 2.48 | 4.24 | 3.94
CGAAGTAGGTCAAAGGACAGTGAAAGGCGACGTA | 3.05 | 4.15 | 4.75 | 1.19 | 3.67 | 2.1 | -0.0786 | 1.9 | 0.382
TCGAGTAGGTTACGGGGGCAGTCAGGGATGAAGA | 2.06 | 2.82 | 2.3 | 1 | 2.21 | 2.81 | 1 | 2.8 | 1.25
CCATGTAGGTTAAGGGGGTCATTCAGTTTGAAAG | 4.05 | 5.03 | 3.85 | 2.37 | 5.74 | 3.87 | 2.67 | 7.41 | 6.01
CCGACTGGGGCAAAGGTTACGATACTCAGTACGA | 2.03 | 3.68 | 1.78 | 0.541 | 3.62 | 1.81 | -0.139 | 1.61 | -0.301
CCTACTGGGCCATTCAGAGGACATTGATCATATG | 0.736 | 0.858 | 0.53 | -0.28 | -0.174 | 0.676 | 0.238 | -0.347 | 0.541
CTATGTAGGTTAAGGCGGTCATTCAGTTTGAAAG | 1.65 | 1.31 | 1.44 | 0.518 | 0.704 | 0.878 | -0.0284 | 3.84 | 0.465
CGAACTAGGTCAAAGGACAGAGAAAGGCGACGTA | 2.7 | 4.29 | 4.46 | 1.73 | 3.38 | 2.44 | 0.0564 | 1.54 | 0.391
CAAACTAGGTCACGAAAGGTCAAAGTTGAATGAC | 6.02 | 8.01 | 8.58 | 2.59 | 8.85 | 5.01 | 2.88 | 6.81 | 3.89
TCGAGTAGGTAACGGGGGCATTCAGGGATGAAGA | 1.54 | 2.02 | 1.09 | 1.75 | 1.74 | 3.76 | 1.33 | 3.38 | 2.49
TCGAGTTGGTTACGGGGGCATTCAGGGATGAAGA | 1.6 | 2.49 | 1.71 | 2.61 | 1.89 | 3.74 | 1.87 | 3.63 | 4.57
GGAACGGGGGCAAGTTGATAGCAGAGTTTGATGG | 2.35 | 3.33 | 3.16 | 3.37 | 2.6 | 2.51 | 1.27 | 3.44 | 4.04
CGCCCAAGGTCAGCAGGTCAGTGAAAGCGACGTG | 4.99 | 6.47 | 6.63 | 2.48 | 5.3 | 3.63 | 2.02 | 3.83 | 1.38
AATACAGGATCACTAGGCCAGAGTAGGTACGAAT | 0.388 | 0.343 | 0.495 | -0.317 | 0.367 | -0.0476 | -0.262 | -0.235 | 0.0243
GCTCGGGGGACAAGGTCAGAGCTTTGTCCGTAGA | 3.12 | 4.71 | 4.55 | 1.43 | 3.63 | 3.48 | 1.91 | 3.07 | 1.47
ATCTCTAGGTGAAAGTTCAGTGAATCCCGAGGAT | 2.67 | 2.88 | 2.27 | 0.779 | 2.74 | 2.19 | 0.227 | 1.83 | 1.33
CCTTACGGGTCACGGTTATAGCACGGGTGGTACG | 3.58 | 5.47 | 5.06 | 0.501 | 6.44 | 3.28 | 0.418 | 3.87 | 1.26
CGAATTAGGTCAAAGGACAGTGAAAGGCGACGTA | 3.18 | 4.17 | 4.47 | 1.73 | 3.37 | 3.09 | 1.4 | 1.65 | 0.401
TCGAGTAGGATACGGGGGCATTCAGGGATGAAGA | 1.19 | 1.52 | 0.916 | 1.24 | 1.29 | 3.47 | 0.629 | 2.49 | 2.79
ATCTCTAGGTAAAGTTCATTGAAAGATCGATAGA | 1.97 | 2.99 | 3.16 | 2.96 | 2.49 | 1.84 | 0.478 | 3.08 | 4.56
CCTTACGGGTCAAGGTTATCGCACGGGTGGTACG | 3.58 | 5.02 | 5.11 | 1.31 | 5.6 | 3.15 | 1.02 | 3.69 | 1.69
TTGAGTAGGTTACGGGGGCATTCAGGGATGAAGA | 2.59 | 3.71 | 3.05 | 2.36 | 3.3 | 3.83 | 2.02 | 4.34 | 4.22
ATATGTAGGTTAGGGTCATTGAGAAAGTAGGGAA | 3.51 | 4.09 | 3.1 | 2.32 | 5.3 | 4.13 | 3.44 | 4.27 | 3.55
CGAAGTAGGTCACCAGGACAGTGAAGAGGTTGGA | 3.32 | 4.39 | 5.16 | 1.03 | 3.57 | 2.85 | 1.2 | 2.07 | 0.581

Sequence | PBM binding z-score [1] | PBM binding z-score [2] | PBM binding z-score [3] | PBM binding z-score [4] | PBM binding z-score [5] | PBM binding z-score [6] | PBM binding z-score [7] | PBM binding z-score [8] | PBM binding z-score [9]
ATATGTAGGGTAGGGTCATTCAGAAAGTAGGGAA | 3.53 | 3.55 | 2.77 | 2.93 | 4.34 | 4.11 | 3.7 | 4.48 | 4.73
CCTACTGGGCAAAAAAGGTCATTGATGCCGATAA | 4.17 | 4.03 | 4.11 | 0.33 | 4.81 | 3.57 | 0.0156 | 4.36 | 2.05
ATCGAAAGGTCGTGAGGTGAGTTTACAGAAAGGC | 3.38 | 4.69 | 4.07 | 2.26 | 5.37 | 3.57 | 1.5 | 4.49 | 3.12
AGAGTGAGGTTACCAAAGATCAGGGAAACGCTTG | 1.61 | 2.25 | 1.78 | 0.473 | 2.81 | 2.84 | 1.16 | 1.64 | 0.671
CAAGCTAGGTCAAGAGGTCAAAGTCCGCTTCCCG | 5.7 | 8.34 | 7.66 | 2.58 | 8.24 | 4.31 | 2.36 | 5.9 | 3.64
AAATGTAGGTTAGGGTCATTCAGAAAGTAGGGAA | 3.49 | 3.99 | 3.4 | 2.78 | 5.29 | 4.02 | 3.35 | 4.55 | 3.92
CAATGTAGGTTAAGGGGGTCATTCAGTTTGAAAG | 4.09 | 5.27 | 3.94 | 3 | 5.94 | 3.9 | 2.81 | 7.74 | 6.76
CCTACTGGGCGAAGGTCATTGATCAGTCAAAGCA | 3.08 | 3.7 | 2.52 | 0.409 | 2.97 | 2.2 | -0.298 | 2.18 | 1.33
ACCAGCAGGCCAAGGGTCACTCAAGATTAGTCCG | 3.61 | 4.08 | 3.49 | 0.237 | 4.04 | 2.63 | 0.148 | 2.47 | 1.1
TCTAGTTCGTCACGGAGGTCACACACGACGGGTA | 4.28 | 4.52 | 4.04 | 2.51 | 4.68 | 3.67 | 2.73 | 4.68 | 3.58
GATACAGAGTCAGCTAGAGGCCAGAGTATGGAAA | -0.00482 | 0.958 | 0.249 | -0.732 | -0.0704 | -0.305 | -1.05 | -0.601 | -0.0123
TCGAGTAGGTTAAGGGGGCATTCAGGGATGAAGA | 2.37 | 3.17 | 2.01 | 1.92 | 2.62 | 3.58 | 1.48 | 3.35 | 3.24
TCGAGTACGTTACGGGGGCATTCAGGGATGAAGA | 1.42 | 1.46 | 0.926 | 3.21 | 1.25 | 3.59 | 0.925 | 3.76 | 4.32
CTATGTAGGTTAAGGGGGTCATTAAGTTTGAAAG | 3.65 | 4.97 | 3.44 | 2.43 | 5.43 | 3.79 | 2.03 | 7.64 | 6.07
CGAACTAGCTCAAAGGACAGTGAAAGGCGACGTA | 0.955 | 0.138 | 0.6 | -0.347 | -0.119 | 0.0409 | -0.622 | -0.564 | -0.00865
CTATGTTGGTTAAGGGGGTCATTCAGTTTGAAAG | 3.86 | 4.63 | 3.46 | 2.63 | 5.18 | 3.75 | 3.17 | 6.64 | 6.63
ATATGTAGGTTTGGGTCATTCAGAAAGTAGGGAA | 2.2 | 1.92 | 1.33 | 1.36 | 2.05 | 2.74 | 2.23 | 2.04 | 2.22
ATCGAAAGGTCGACGAGGTGAGAATACACCGTTT | 3.04 | 4.56 | 4.16 | 1.15 | 4.87 | 4.05 | 0.736 | 5.52 | 0.942
ACTAGTTGGTAAGCTGAGGTCACACACAATTCGG | 4.01 | 3.45 | 2.93 | 1.25 | 3.57 | 4.52 | 5.19 | 3.71 | 3.29
CTATGCAGGTTAAGGGGGTCATTCAGTTTGAAAG | 3.8 | 5.13 | 4.11 | 2.38 | 6.2 | 3.91 | 2.28 | 7.5 | 5.99
TCTCGGAGGACACGAAAGGTCAGAACTCGACATC | 4.38 | 4.56 | 5.19 | 0.955 | 3.93 | 3.46 | 1.48 | 3.19 | 1.29
CTATGTAGGTTAAGTGGGTCATTCAGTTTGAAAG | 2.4 | 1.97 | 1.95 | 0.703 | 1.73 | 1.97 | 0.347 | 4.99 | 2.29
AGAATGGGGTTATTAAGATCAGGGAATTGCGGTC | 1.53 | 1.85 | 0.796 | 2.11 | 3.5 | 2.6 | 1.56 | 4.05 | 2.41
ATCGAAAGGTCGTGAGGTGAGTACACAGAAAGGC | 3.12 | 4.77 | 4.06 | 1.6 | 5.77 | 3.39 | 1.68 | 4.14 | 1.92
CGAACTAGGTCTCCAGGACAGTGAAGAGGTTGGA | -0.111 | -0.0715 | 0.188 | -0.342 | -0.062 | 1.11 | 0.505 | -0.586 | -0.34
CCTACTGGGCCAAAGGTCATAGATTCCAATGCTC | 4.32 | 5.69 | 4.78 | 1.1 | 6.28 | 3.22 | 0.866 | 4.17 | 2.27
